Measured values reported in PubChem BioAssay AID1159580 (chemical genetic matrix, 2015).
In all, about 5,500 compounds went through this assay and about 2,000 (36%) were called active. Inconclusive results (about 18%) are left out. No stated cut-off is given here; in the data, active means normalized growth mostly below about 0.91 (no sharp cut-off); inconclusive means no clear call, values can overlap the other calls; inactive means mostly above about 0.92. This is one part of the list.

Experiment: chemical genetic growth profiling, strain panel (AID 1159580);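 further: tested at 20 µM; growth read once vehicle control cultures reached saturation at 30 °C; 1 = growth at the plate median or of vehicle wells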
Conditions: S. cerevisiae deletion strains, growth OD

Measured: normalized growth

CC(=O)N[C@H](C(=O)O)C(C)(C)SN=O
inactive: locus YAL013W, strain DEP1, stronger effect = lower value 1.01 | locus YAL040C, strain CLN3, stronger effect = lower value 1.01 | locus YCL061C, strain MRC1 (second series), stronger effect = lower value 1.01 | locus YDR363W, strain ESC2, stronger effect = lower value 0.989 | locus YER002W, strain NOP16, stronger effect = lower value 1.01 | locus YGR078C, strain PAC10, stronger effect = lower value 1.02 | locus YGR229C, strain SMI1, stronger effect = lower value 1 | locus YMR307W, strain GAS1, stronger effect = lower value 0.987 | locus YNL128W, strain TEP1, stronger effect = lower value 0.998 | locus YNL153C, strain GIM3, stronger effect = lower value 1.02 | locus YNL175C, strain NOP13, stronger effect = lower value 1.01 | locus YNL197C, strain WHI3, stronger effect = lower value 1.01 | locus YNL224C, strain SQS1, stronger effect = lower value 1.02 | locus YNL322C, strain KRE1, stronger effect = lower value 1.01 | locus YOR083W, strain WHI5 (second series), stronger effect = lower value 1.02 | locus YPL241C, strain CIN2, stronger effect = lower value 1.01

CC(=O)O[C@H]1CC2CCC3C(CC[C@@]4(C)C3C[C@H]([N+]3(C)CCCCC3)[C@@H]4OC(C)=O)[C@@]2(C)C[C@@H]1N1CCCCC1 (stereo partly specified)
inactive: locus YAL021C, strain ccr4, stronger effect = lower value 1.02 | locus YAL026C, strain drs2, stronger effect = lower value 1.03 | locus YAL030W, strain snc1, stronger effect = lower value 1.03 | locus YBL061C, strain skt5, stronger effect = lower value 1.02 | locus YBR009C, strain hhf1, stronger effect = lower value 1.03 | locus YBR023C, strain chs3, stronger effect = lower value 1.02 | locus YBR171W, strain sec66, stronger effect = lower value 1.04 | locus YBR231C, strain swc5, stronger effect = lower value 1.03 | locus YBR279W, strain paf1, stronger effect = lower value 1.03 | locus YCL011C, strain gbp2, stronger effect = lower value 1.03 | locus YCL016C, strain dcc1, stronger effect = lower value 1.02 | locus YCL061C, strain MRC1, stronger effect = lower value 1.02 | locus YCL069W, strain vba3, stronger effect = lower value 1.02 | locus YCR088W, strain abp1, stronger effect = lower value 1.02 | locus YDL005C, strain med2, stronger effect = lower value 1.03 | locus YDL040C, strain nat1, stronger effect = lower value 1.01 | locus YDR001C, strain nth1, stronger effect = lower value 1.02 | locus YDR069C, strain doa4, stronger effect = lower value 1.02 | locus YDR137W, strain rgp1, stronger effect = lower value 1.07 | locus YDR159W, strain sac3, stronger effect = lower value 1.03 | locus YDR195W, strain ref2 1.03 | locus YDR297W, strain sur2, stronger effect = lower value 1.02 | locus YDR334W, strain swr1, stronger effect = lower value 1.02 | locus YDR335W, strain msn5, stronger effect = lower value 1.02 | locus YDR392W, strain spt3, stronger effect = lower value 0.868 | locus YEL003W, strain gim4, stronger effect = lower value 1.02 | locus YEL037C, strain rad23, stronger effect = lower value 1.02 | locus YEL061C, strain CIN8 (second series), stronger effect = lower value 1.03 | locus YER015W, strain faa2, stronger effect = lower value 1.02 | locus YER016W, strain bim1, stronger effect = lower value 1.02 | locus YER111C, strain swi4, stronger effect = lower value 1.01 | locus YER155C, strain BEM2 (second series), stronger effect = lower value 1.03 | locus YFR010W, strain ubp6, stronger effect = lower value 1.01 | locus YGL167C, strain pmr1, stronger effect = lower value 1.04 | locus YGL173C, strain kem1, stronger effect = lower value 1.03 | locus YGL227W, strain vid30, stronger effect = lower value 1.02 | locus YGL240W, strain doc1, stronger effect = lower value 1.04 | locus YGL253W, strain hxk2, stronger effect = lower value 1.01 | locus YHR013C, strain ard1, stronger effect = lower value 1.01 | locus YHR027C, strain rpn1, stronger effect = lower value 1.02 | locus YHR030C, strain SLT2, stronger effect = lower value 1.05 | locus YHR079C, strain IRE1, stronger effect = lower value 1.03 | locus YHR142W, strain chs7, stronger effect = lower value 1.02 | locus YJL092W, strain hpr5, stronger effect = lower value 1.01 | locus YJL095W, strain BCK1 (second series), stronger effect = lower value 1.02 | locus YJL095W, strain BCK1, stronger effect = lower value 0.993 | locus YJL115W, strain asf1, stronger effect = lower value 1.02 | locus YJL129C, strain trk1, stronger effect = lower value 1.03 | locus YJL154C, strain vps35, stronger effect = lower value 1.02 | locus YJL164C, strain tpk1, stronger effect = lower value 1 | locus YJL166W, strain qcr8, stronger effect = lower value 1.03 | locus YJL187C, strain SWE1, stronger effect = lower value 1.03 | locus YJR066W, strain TOR1, stronger effect = lower value 0.979 | locus YKL160W, strain elf1, stronger effect = lower value 1.03 | locus YKR026C, strain gcn3, stronger effect = lower value 0.998 | locus YKR091W, strain srl3, stronger effect = lower value 1.03 | locus YLL001W, strain dnm1, stronger effect = lower value 1.01 | locus YLL026W, stronger effect = lower value 1.02 | locus YLL041C, strain sdh2, stronger effect = lower value 1.02 | locus YLR027C, strain aat2, stronger effect = lower value 1.02 | locus YLR113W, strain HOG1, stronger effect = lower value 0.99 | locus YLR221C, strain rsa3, stronger effect = lower value 1.01 | locus YLR258W, strain gsy2, stronger effect = lower value 1.02 | locus YLR262C, strain YPT6 (second series), stronger effect = lower value 1.04 | locus YLR320W, strain mms22, stronger effect = lower value 1.02 | locus YLR342W, strain FKS1, stronger effect = lower value 1.02 | locus YLR357W, strain rsc2, stronger effect = lower value 1.04 | locus YLR370C, strain arc18, stronger effect = lower value 1.02 | locus YLR384C, strain iki3, stronger effect = lower value 1.03 | locus YML120C, strain ndi1, stronger effect = lower value 1.02 | locus YMR058W, strain fet3, stronger effect = lower value 1.03 | locus YMR125W, strain sto1, stronger effect = lower value 1.05 | locus YMR129W, stronger effect = lower value 1.02 | locus YMR205C, strain PFK2, stronger effect = lower value 1.05 | locus YMR231W, strain pep5, stronger effect = lower value 1.02 | locus YNL071W, strain lat1, stronger effect = lower value 1.01 | locus YNL183C, strain NPR1, stronger effect = lower value 0.965 | locus YNL209W, strain ssb2, stronger effect = lower value 1.02 | locus YNL248C, strain rpa49, stronger effect = lower value 1.01 | locus YNL322C, strain KRE1 (second series), stronger effect = lower value 1.02 | locus YNR049C, strain mso1, stronger effect = lower value 1.01 | locus YOR001W, strain rrp6, stronger effect = lower value 1.02 | locus YOR070C, strain gyp1, stronger effect = lower value 1.01 | locus YOR080W, strain dia2, stronger effect = lower value 1.04 | locus YOR083W, strain WHI5, stronger effect = lower value 1.02 | locus YOR106W, strain vam3, stronger effect = lower value 1.02 | locus YOR231W, strain MKK1, stronger effect = lower value 1.04 | locus YOR265W, strain rbl2, stronger effect = lower value 1.02 | locus YOR270C, strain vph1, stronger effect = lower value 1.04 | locus YOR290C, strain snf2, stronger effect = lower value 1.03 | locus YPL051W, strain arl3, stronger effect = lower value 1.01 | locus YPL078C, strain atp4, stronger effect = lower value 1.02 | locus YPL106C, strain sse1, stronger effect = lower value 1.02 | locus YPL240C, strain hsp82, stronger effect = lower value 1.01 | locus YPL256C, strain CLN2, stronger effect = lower value 1.04
